Screening results from PubChem BioAssay.
This excerpt belongs to a sample that is enriched for hits.
ROC1-CUL1 inh – human ROC1-CUL1 E3 ligase inhibition | P62877+Q13616 | inhibition, % at 10 µM | in vitro K48 di-Ub FRET, acceptor:donor ratio, 45 min | 140,000 compounds, 0.6% hits | AID 1347404; in the data active = inhibition above about 25%
Target sequence (P62877 whole entry, looked up): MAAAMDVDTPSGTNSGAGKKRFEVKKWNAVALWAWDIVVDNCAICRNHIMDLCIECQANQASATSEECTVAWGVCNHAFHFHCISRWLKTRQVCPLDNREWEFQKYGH
Target sequence (Q13616 whole entry, looked up): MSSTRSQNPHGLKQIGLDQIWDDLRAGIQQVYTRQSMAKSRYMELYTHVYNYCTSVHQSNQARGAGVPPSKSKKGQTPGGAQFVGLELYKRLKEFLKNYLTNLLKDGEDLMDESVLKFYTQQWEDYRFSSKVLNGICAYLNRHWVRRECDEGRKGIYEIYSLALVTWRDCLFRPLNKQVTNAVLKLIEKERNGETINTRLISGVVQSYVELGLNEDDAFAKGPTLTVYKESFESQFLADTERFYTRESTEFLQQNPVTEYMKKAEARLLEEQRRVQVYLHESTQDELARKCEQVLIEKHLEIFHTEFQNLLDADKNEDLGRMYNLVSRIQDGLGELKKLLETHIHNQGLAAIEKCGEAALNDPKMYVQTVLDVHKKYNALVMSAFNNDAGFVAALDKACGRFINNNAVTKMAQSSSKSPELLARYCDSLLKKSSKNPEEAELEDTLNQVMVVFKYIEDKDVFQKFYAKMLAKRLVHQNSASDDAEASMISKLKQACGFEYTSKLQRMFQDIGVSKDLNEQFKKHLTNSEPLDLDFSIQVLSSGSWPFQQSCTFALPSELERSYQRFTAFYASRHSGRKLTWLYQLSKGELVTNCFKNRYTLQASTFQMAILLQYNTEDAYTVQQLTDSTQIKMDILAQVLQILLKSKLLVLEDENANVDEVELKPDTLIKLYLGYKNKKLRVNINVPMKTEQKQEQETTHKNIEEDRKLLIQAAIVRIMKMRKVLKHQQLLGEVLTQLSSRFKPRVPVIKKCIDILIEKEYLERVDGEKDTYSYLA
* = called active by the depositor.

SMILES	ROC1-CUL1 inh
Clc1ccc(CNc2ccc(N3CCN(Cc4ccccc4)CC3)cc2)cc1	2.2
COc1ccc(C2C3=C(N=c4s/c(=C/c5ccc(C(C)C)cc5)c(=O)n42)c2ccccc2CC3)cc1 (configuration not stated)	3.4
O=C(O)CCCCCN1C(=O)/C(=C2\SC(=S)N(CCCCCC(=O)O)C2=O)SC1=S	65.0*
OC(C#CC12CC3CC(CC(C3)C1)C2)c1ccccn1 (configuration not stated)	12.4
COc1ccc(C2C3=C(N=c4s/c(=C/c5c[nH]c6ccccc56)c(=O)n42)c2ccccc2CC3)cc1OC (configuration not stated)	-3.0
CCOC(=O)C1=C(C)N=c2s/c(=C\c3ccc(I)cc3)c(=O)n2C1c1ccc(OC)cc1 (configuration not stated)	-3.9
O=C(CSCn1nnc2c(=O)[nH]c(Cc3ccc(F)cc3)nc21)Nc1ccccc1	2.2
Cc1cccc(C)c1N=Cc1ccc[nH]1	9.9
O=C(O)CCSc1ncnc2ccccc12	8.2
Cc1nc2snnc2c(=O)n1C	-2.3
NC(=O)CSc1nc(N2CCOCC2)nc(N2CCOCC2)n1	49.7*
O=C1C(=Nc2ccc(F)cc2)C(N2CCCCC2)C(=O)c2ccccc21 (configuration not stated)	49.9*
COc1cccc(/C=C/C(=O)C2C=C(Br)C=C(Br)C(=O)C2=O)c1 (configuration not stated)	-3.3
O=C(Nc1ccc2c(c1)CN(C(=O)C1CCOC1)CC2)c1ccccc1Cl (configuration not stated)	-1.1
CC1=C(C#N)c2nc(N)c(C#N)c(C)c2/C1=C\c1cccc(F)c1	-3.9
O=C(CSc1n[nH]c(=O)[nH]c1=O)NCCO	-1.3
CN(C)c1cc(N/N=C/c2ccc(-c3ccc(C(=O)O)cc3)o2)nc(N(C)C)n1	62.5*
COC(=O)c1ccc(Nc2ncnc3c2nc2n3CCCC2)cc1	5.9
O=C(O)COc1ccc(CC2=NC(=S)NC2=O)cc1	6.8
O=c1c2cc(Br)ccc2ncn1Cc1ccccc1Cl	-2.6
CCC1CCc2c(sc(NC(=O)c3cc(-c4ccco4)nc4ccccc34)c2C(N)=O)C1 (configuration not stated)	42.7*
Cc1ccc(/C=c2/sc3n(c2=O)C(c2ccc(C)cc2)C2=C(N=3)c3ccccc3CC2)cc1 (configuration not stated)	3.2
Nc1ncc2c3c1c(=O)c1ccccc1n3CCC2	50.0*
COc1cc(NC(=O)CCc2c(C)nc3c(c(C)nn3-c3ccccc3)c2C)cc(OC)c1OC	3.3
CCOc1ccc(/C=N\Nc2nc(C)c(C(C)=O)s2)cc1	8.9
SMILES	ROC1-CUL1 inh
COc1ccc2[nH]cc(CCNC(=O)C3CC3)c2c1	9.6
Cc1cccc(/C=N/Nc2cc(N3CCCCC3)nc(N3CCCCC3)n2)c1	1.3
O=C1NN=C2CC34CCC12CC3=NNC4=O	18.2
O=C1NN(c2ccc(Cl)c(Cl)c2)C(=O)/C1=C/c1ccccc1	21.4
COc1ccc(/C=C2/C(=O)NN(c3ccc(Br)cc3)C2=O)cc1	7.0
COc1ccc(N=CC2C(=O)Oc3ccccc3C2=O)cc1 (configuration not stated)	-0.2
COc1cc(C2c3c(n[nH]c3C)OC(=N)C2C#N)cc(Cl)c1OCc1cccc(F)c1 (configuration not stated)	-11.3
COc1ccccc1N1CCN(C(=O)C2CCN(C(=O)c3ccccc3F)CC2)CC1	12.2
O=C1NC(=S)N(c2cccc(Br)c2)C(=O)/C1=C/c1ccc(O)cc1	5.9
CCCC(=O)Nc1cc(C(=O)OC)ccc1Cl	-12.6
O=C(O)c1cc(-c2ccc(CC3=NC(=O)N(Cc4ccccc4)C3=O)o2)ccc1Cl	57.7*
N#C/C(=N/Nc1ccc(Cl)cc1)C(=O)c1ccc(Cl)cc1	-2.2
O=C(O)c1cscc1/C=C/c1ccsc1Cl	-1.3
CCN1C(=O)S/C(=C/c2ccc(-c3cc(C(=O)O)ccc3C)o2)C1=O	-0.3
Cc1cccc(NC(=O)c2snnc2C)c1	-0.3
COC(=O)c1cc(Br)cc(O)c1O	83.1*
Oc1c(Br)cc(C(=C(Cl)Cl)c2cc(Br)c(O)c(Br)c2)cc1Br	66.1*
O=C(CCN1C(=O)c2ccc(C(=O)O)cc2C1=O)OCc1ccccc1	-3.2
O=C(CCn1c(=O)c2cccn2c2ccc(F)cc21)NCCc1ccc(Cl)cc1	8.4
c1ccc(CSc2nc3ccccc3o2)c(CSc2nc3ccccc3o2)c1	-0.6
O=C1NN(c2ccc(Cl)c(Cl)c2)C(=O)/C1=C\c1c2ccccc2cc2ccccc12	-1.0
